The values that follow come from article PMC3218832.

Targets include RELARELA (p65 homodimer) (Homo sapiens, UniProt Q04206 1-307); p50p50 homodimer (Homo sapiens, UniProt P19838 7-356); RELB subunit;p50 subunit (Homo sapiens;Homo sapiens, UniProt Q01201;P19838 120-401;7-356).
Holding throughout (experiment): protein binding microarray; high values mean tight binding
Common to all, as to conditions: dsDNA, one strand shown

The target of another test is T1, p52p52 homodimer (Homo sapiens, UniProt Q00653 4-332).
T1 sequence: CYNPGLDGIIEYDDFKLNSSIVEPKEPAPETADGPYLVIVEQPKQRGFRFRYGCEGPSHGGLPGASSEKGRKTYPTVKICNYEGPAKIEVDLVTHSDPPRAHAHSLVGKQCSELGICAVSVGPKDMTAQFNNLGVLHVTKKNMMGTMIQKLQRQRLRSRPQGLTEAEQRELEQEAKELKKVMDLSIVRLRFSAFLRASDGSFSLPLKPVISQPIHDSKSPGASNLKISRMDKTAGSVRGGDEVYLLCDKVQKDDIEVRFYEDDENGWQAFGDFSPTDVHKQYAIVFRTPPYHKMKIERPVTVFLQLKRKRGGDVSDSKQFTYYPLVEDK

Test [1] deals with RELA (p65) subunit of heterodimer;p50 subunit (Homo sapiens;Homo sapiens, UniProt Q04206;P19838 1-307;7-356).
RELA (p65) subunit of heterodimer;p50 subunit, sequence (Q04206 1-307, chain 1 of 2): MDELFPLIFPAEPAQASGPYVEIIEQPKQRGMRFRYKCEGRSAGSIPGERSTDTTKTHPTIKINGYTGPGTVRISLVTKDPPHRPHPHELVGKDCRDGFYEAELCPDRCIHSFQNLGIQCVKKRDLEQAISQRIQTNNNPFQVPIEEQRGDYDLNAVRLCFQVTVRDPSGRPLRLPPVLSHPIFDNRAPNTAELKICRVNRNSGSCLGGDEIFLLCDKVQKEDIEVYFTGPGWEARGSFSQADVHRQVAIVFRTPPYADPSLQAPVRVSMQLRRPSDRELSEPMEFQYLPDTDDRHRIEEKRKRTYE
RELA (p65) subunit of heterodimer;p50 subunit, sequence (P19838 7-356, chain 2 of 2): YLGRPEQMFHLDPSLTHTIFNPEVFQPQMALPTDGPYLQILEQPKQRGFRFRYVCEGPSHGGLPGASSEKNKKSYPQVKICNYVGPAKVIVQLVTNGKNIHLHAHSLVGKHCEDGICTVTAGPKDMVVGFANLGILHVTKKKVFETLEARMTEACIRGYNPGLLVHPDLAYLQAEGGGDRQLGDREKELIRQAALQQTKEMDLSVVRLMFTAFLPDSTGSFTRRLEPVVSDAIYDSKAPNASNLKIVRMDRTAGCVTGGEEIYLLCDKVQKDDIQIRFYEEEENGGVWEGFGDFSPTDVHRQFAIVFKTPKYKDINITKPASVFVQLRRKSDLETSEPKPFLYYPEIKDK
In test [2] the target is RELA (p65) subunit of heterodimer;p52 subunit (Homo sapiens;Homo sapiens, UniProt Q04206;Q00653 1-307;4-332).
For another test, the target named is T2, RELB subunit;p52 subunit (Homo sapiens;Homo sapiens, UniProt Q01201;Q00653 120-401;4-332).
T2 sequence 1: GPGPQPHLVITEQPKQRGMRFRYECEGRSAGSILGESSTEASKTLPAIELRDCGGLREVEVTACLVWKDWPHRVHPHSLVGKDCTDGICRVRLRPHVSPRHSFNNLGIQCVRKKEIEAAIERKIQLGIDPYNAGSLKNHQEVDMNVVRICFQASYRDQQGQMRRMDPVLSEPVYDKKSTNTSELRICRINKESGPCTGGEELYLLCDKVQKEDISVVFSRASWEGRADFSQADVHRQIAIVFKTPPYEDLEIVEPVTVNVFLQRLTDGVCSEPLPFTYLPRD
T2 sequence 2: T1 sequence

In test [3] the target is C-Rel subunit;p50 subunit (Homo sapiens;Homo sapiens, UniProt Q04864;P19838 1-285;7-356).
Test [4] addresses T3, C-Rel subunit;p52 subunit (Homo sapiens;Homo sapiens, UniProt Q04864;Q00653 1-285;4-332).
T3 sequence 1: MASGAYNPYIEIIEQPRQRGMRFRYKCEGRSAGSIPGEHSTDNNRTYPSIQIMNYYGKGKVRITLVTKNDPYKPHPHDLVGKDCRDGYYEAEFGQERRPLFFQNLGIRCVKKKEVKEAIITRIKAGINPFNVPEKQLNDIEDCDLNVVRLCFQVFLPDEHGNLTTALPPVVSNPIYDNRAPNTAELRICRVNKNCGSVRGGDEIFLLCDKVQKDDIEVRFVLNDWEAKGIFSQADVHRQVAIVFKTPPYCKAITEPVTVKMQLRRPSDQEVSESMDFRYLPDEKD
T3 sequence 2: T1 sequence

RELARELA (p65 homodimer), sequence (Q04206 1-307): as the sequence (Q04206 1-307, chain 1 of 2) above
p50p50 homodimer, sequence (P19838 7-356): as the sequence (P19838 7-356, chain 2 of 2) above

For CGGTACATCCC, the binding signal with RELARELA (p65 homodimer) stood at 0.722 z-score; with p50p50 homodimer, 0.342 z-score; with p52p52 homodimer it was 1.69 z-score; in test [1], 0.384 z-score; in test [2], 0.93 z-score; with RELB subunit;p50 subunit it was 0.529 z-score. The binding signal with RELB subunit;p52 subunit amounted to 0.811 z-score; in test [3] it was 0.0779 z-score; in test [4], 0.879 z-score.
Regarding CAATTCCCCCC, the binding signal in the test with RELARELA (p65 homodimer) is 1.09 z-score; with p50p50 homodimer, 1.66 z-score; with p52p52 homodimer, 1.93 z-score; in test [1], 2.3 z-score; in test [2], 1.94 z-score; with RELB subunit;p50 subunit, 2.19 z-score. Moreover, the binding signal was found to be 2.34 z-score in the test with RELB subunit;p52 subunit, 1.94 z-score in [3] and 1.85 z-score in test [4].
For AGAGAGGCCCC, the binding signal with RELARELA (p65 homodimer) was -0.813 z-score; in the test with p50p50 homodimer, -0.259 z-score; in the test with p52p52 homodimer, -0.348 z-score; in test [1], -0.461 z-score; in [2], -0.565 z-score; with RELB subunit;p50 subunit it was -0.342 z-score. The binding signal in the test with RELB subunit;p52 subunit was -0.35 z-score; in [3], -0.436 z-score; in test [4] it was -0.513 z-score.
Consider AGGGGGGCCCT, for which the binding signal with RELARELA (p65 homodimer) was -0.0645 z-score; in the test with p50p50 homodimer, 0.812 z-score; in the test with p52p52 homodimer, 0.991 z-score; in test [1], 0.478 z-score; in test [2] it was 1.13 z-score; with RELB subunit;p50 subunit, 0.542 z-score. In addition, the binding signal with RELB subunit;p52 subunit was determined as 1.2 z-score; in test [3], 0.525 z-score; in [4], 1.04 z-score.
With GAGTTGCCCCC, the binding signal amounted to 0.487 z-score with RELARELA (p65 homodimer); 1.04 z-score with p50p50 homodimer; 0.557 z-score with p52p52 homodimer; 1.06 z-score in test [1]; 0.811 z-score in test [2]; 0.918 z-score in the test with RELB subunit;p50 subunit. Besides, the binding signal is 0.947 z-score with RELB subunit;p52 subunit, 1.16 z-score in test [3] and 0.676 z-score in [4].
For CGGAAGCTCCT, the binding signal with RELARELA (p65 homodimer) was -0.12 z-score; in the test with p50p50 homodimer it was -1.95 z-score; with p52p52 homodimer, -0.752 z-score; in [1], -1.05 z-score; in test [2] it was -1.08 z-score; with RELB subunit;p50 subunit it was -1.17 z-score. The binding signal is -1.2 z-score in the test with RELB subunit;p52 subunit, -1.46 z-score in test [3] and -0.785 z-score in [4].
As for AAGGGGCTCCT, the binding signal in the test with RELARELA (p65 homodimer) is -0.668 z-score; in the test with p50p50 homodimer it was 0.769 z-score; with p52p52 homodimer it was 0.959 z-score; in [1], 0.032 z-score; in test [2], 0.753 z-score; with RELB subunit;p50 subunit, 0.344 z-score. Besides, the figures for the binding signal (with RELB subunit;p52 subunit; in test [3]; in test [4]) were 0.791 z-score, -0.103 z-score and 0.392 z-score, respectively.
Turning to GGAATATCCCT, the binding signal with RELARELA (p65 homodimer) amounted to 2.04 z-score; with p50p50 homodimer, 0.687 z-score; in the test with p52p52 homodimer, 1.23 z-score; in test [1], 1.41 z-score; in test [2], 1.36 z-score; in the test with RELB subunit;p50 subunit it was 0.471 z-score. Besides, the binding signal stood at 1.04 z-score with RELB subunit;p52 subunit, 0.979 z-score in [3] and 1.6 z-score in test [4].
As to GGGAATCTCCT, the binding signal with RELARELA (p65 homodimer) worked out at 2.57 z-score; with p50p50 homodimer, 0.441 z-score; in the test with p52p52 homodimer, 1.08 z-score; in test [1] it was 0.896 z-score; in test [2], 0.912 z-score; in the test with RELB subunit;p50 subunit, 0.367 z-score. The binding signal with RELB subunit;p52 subunit was 0.827 z-score; in test [3], 0.987 z-score; in [4], 1.35 z-score.
For AAGGAGCTCCC, the binding signal with RELARELA (p65 homodimer) was -0.693 z-score; with p50p50 homodimer it was -0.999 z-score; in the test with p52p52 homodimer it was -0.562 z-score; in test [1], -0.64 z-score; in test [2] it was -0.893 z-score; with RELB subunit;p50 subunit it was -0.741 z-score. For the same sequence, the values for the binding signal (with RELB subunit;p52 subunit; in test [3]; in test [4]) were -0.874 z-score, -0.927 z-score and -0.843 z-score, respectively.
As to AAGGTCCTCCT, the binding signal with RELARELA (p65 homodimer) is -0.719 z-score; with p50p50 homodimer, -0.992 z-score; with p52p52 homodimer it was -0.49 z-score; in test [1] it was -0.86 z-score; in test [2] it was -0.773 z-score; with RELB subunit;p50 subunit, -0.932 z-score. Besides, the binding signal in the test with RELB subunit;p52 subunit is -0.687 z-score; in [3], -1.16 z-score; in test [4], -0.643 z-score.
As for AGAGTGTCCCT, the binding signal with RELARELA (p65 homodimer) worked out at 0.267 z-score; with p50p50 homodimer, 0.607 z-score; with p52p52 homodimer, 0.823 z-score; in [1], 0.527 z-score; in test [2] it was 0.604 z-score; in the test with RELB subunit;p50 subunit, 0.851 z-score. Besides, the binding signal with RELB subunit;p52 subunit came out at 1.25 z-score; in test [3] it was 0.738 z-score; in [4], 0.669 z-score.
As to AAATACACCCC, the binding signal in the test with RELARELA (p65 homodimer) was -0.0111 z-score; with p50p50 homodimer, 0.252 z-score; with p52p52 homodimer it was 0.0531 z-score; in test [1] it was 0.224 z-score; in test [2] it was 0.204 z-score; in the test with RELB subunit;p50 subunit, 0.209 z-score. Also, the binding signal with RELB subunit;p52 subunit was 0.566 z-score; in [3], 0.342 z-score; in test [4] it was 0.187 z-score.
With GAAGGAACCCT, the binding signal with RELARELA (p65 homodimer) was -0.526 z-score; in the test with p50p50 homodimer, -1.31 z-score; with p52p52 homodimer it was -0.566 z-score; in test [1], -0.887 z-score; in test [2], -0.818 z-score; with RELB subunit;p50 subunit, -0.996 z-score. The binding signal with RELB subunit;p52 subunit is -0.793 z-score; in test [3], -1.1 z-score; in test [4] it was -0.694 z-score.
As for AAAATACCCCT, the binding signal with RELARELA (p65 homodimer) was determined as 1.01 z-score; with p50p50 homodimer, 1.41 z-score; in the test with p52p52 homodimer, 1.92 z-score; in test [1], 1.65 z-score; in test [2], 1.8 z-score; with RELB subunit;p50 subunit, 1.63 z-score. In addition, the binding signal was determined as 2.25 z-score with RELB subunit;p52 subunit, 1.26 z-score in test [3] and 1.95 z-score in test [4].
